M1 antagonist = M1 muscarinic receptor (rat) antagonism; P08482; CHO-M1 cells, Fluo-4 calcium, ACh EC80 antagonist mode; stronger effect = lower value; B-score at 10 µM; 64,000 compounds, 3.4% hits;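 active = calcium fluorescence response, raw or row-and-column corrected B-score, differing from the plate sample mean either way at a set confidence level, mostly lower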
NADH enzymes = inhibition of NAD/NADH coupling enzymes, library profiling | IC50, µM (highest dose often 10 µM) | AID 774 | 65,000 compounds, 0.02% hits | coupled PK/LDH NADH assays, four targets;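 active = single-dose screening hits from any of four coupled enzyme assays that gave an IC50 when retested across doses; inconclusive = no clear call, values can overlap the other calls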;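 note: the DPM-DC format reads NADH fluorescence rather than 340 nm absorbance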
M1 ag = agonists of M1 muscarinic receptor. AID 626. 64,000 compounds, 3% hits. B-score at 10 µM. CHO-M1 cells, Fluo-4 calcium fluorescence, agonist mode; stronger effect = higher value;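 active = fluorescence rise, raw or as B-score row- and column-corrected plate score, outside the 99.7% band of its plate's samples, either direction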
mHtt clearance = mutant huntingtin protein clearance. HeLa Exon1htt(103Q)mCFP, aggregate imaging; zero = plate's median compound well. inhibition, % at 1.5 µM. 47,000 compounds, 0.42% hits. AID 853;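 active = inhibition of aggregate fluorescence above about 70%, also judged a hit by eye on the cell image, limit read from the data, passing the limit was not always enough; inconclusive = no rule stated for this call; inactive = not judged a hit on image review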;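 note: cells exposed to compound for three days before fixation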
Fluor 339 460 = intrinsic fluorescence of library compounds, ex339/em460 – biochemical, MLSMR library, data from DPM-DC assay, artefact control, profiling panel | fluorescence fold increase at 10 µM | AID 709 | compound autofluorescence, ex339/em460 nm, NADH buffer; stronger effect = higher value; 1 = no-compound wells, NADH background | 65,000 compounds, 5.5% hits;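 active = at 10 µM, mean starting fluorescence two-fold or more over control wells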;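 note: signal is the first read of a kinetic run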
A340 absorber = absorbance at 340 nm; 65,000 tested, under 10 active; compound absorbance at 340 nm, fold over control; fold change at 10 µM;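 active = at 10 µM dose, initial 340 nm absorbance at least 2 fold that of control wells; inactive = change under 2 fold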;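 note: initial absorbance extrapolated from kinetic A340 decline of NADH oxidation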
M1 agonist conf = rat M1 muscarinic agonism, confirmation; shares compounds with M1 ag; CHO-M1 cells, Fluo-4 calcium fluorescence, agonist mode; actives lie on both sides; fluorescence change (max-min) at 10 µM; 1,700 compounds, 19% hits; AID 1488;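 active = fluorescence change differs from the solvent-only DMSO control mean at a set confidence level in both duplicate runs; inconclusive = differs from solvent-only control mean in just one of two runs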;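 note: an EC20 dose of acetylcholine follows compound addition during the same imaging run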
M4 ag counter = counter-screen for M1 agonists: activity at rat M4 receptor; shares compounds with M1 ag; CHO M4/Gqi5 cells, Fluo-4 calcium fluorescence, agonist mode; actives lie on both sides; fluorescence change (max-min) at 10 µM; 1,700 compounds, 9% hits; AID 1741;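 active = fluorescence change differing from the plate's solvent-only control wells at 99.7% confidence in both duplicates, whether higher or lower; inconclusive = differs from solvent controls in only one of two duplicates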
Target sequence (P08485 whole entry, looked up): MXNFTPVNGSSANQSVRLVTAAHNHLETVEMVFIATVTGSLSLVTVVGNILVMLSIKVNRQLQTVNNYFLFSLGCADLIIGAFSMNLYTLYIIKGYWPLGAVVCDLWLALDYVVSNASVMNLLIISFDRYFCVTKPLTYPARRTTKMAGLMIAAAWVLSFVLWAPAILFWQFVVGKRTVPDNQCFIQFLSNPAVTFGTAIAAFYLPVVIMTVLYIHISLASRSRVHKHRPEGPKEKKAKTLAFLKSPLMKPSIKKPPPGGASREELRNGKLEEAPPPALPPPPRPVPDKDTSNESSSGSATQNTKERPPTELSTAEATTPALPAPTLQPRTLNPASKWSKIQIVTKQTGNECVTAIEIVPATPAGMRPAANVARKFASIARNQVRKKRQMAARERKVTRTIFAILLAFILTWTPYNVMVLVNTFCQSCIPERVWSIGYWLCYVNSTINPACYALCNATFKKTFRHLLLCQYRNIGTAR
Large screens that a line does not name were inactive (follow-up assays come after a bar, where shown). Only some compounds are listed: those with a hit (about 9.3% of all), similar ones and a draw of the others.

CCCC(OC(=O)CC1Sc2ccccc2NC1=O)C(=O)NCc1ccco1 (configuration not stated)	M1 ag 2.5 (no result: mHtt clearance) | M1 agonist conf inactive | M4 ag counter inactive
CC(C)OCCCNc1ncnc2c1[nH]c1ccccc12	M1 antagonist -4.26, M1 ag 3.23, Fluor 339 460 2.65 | M1 agonist conf inactive | M4 ag counter inconclusive
CCCCn1c(=NC(=O)c2ccc3c(c2)OCO3)c(C#N)cc2c(=O)n3cccc(C)c3nc21	M1 ag 13, Fluor 339 460 2.3 | M1 agonist conf inconclusive | M4 ag counter inactive
COc1ccc(N2CCN(C(=O)CSc3ncccc3-c3nc4ccccc4[nH]3)CC2)cc1	none (no result: mHtt clearance)
COC(=O)C1=C(C)OC(N)=C(C#N)C1c1cc(C)sc1C (configuration not stated)	none (no result: M1 antagonist, NADH enzymes, M1 ag, Fluor 339 460, A340 absorber)
Cc1c(Cl)ccc2c1NC(=O)[C@]21N[C@@H](CCC(N)=O)[C@H]2C(=O)N(c3ccc(F)cc3)C(=O)[C@H]21	none (no result: M1 antagonist, M1 ag)
Cc1cccc2cc3c(N)c(C(=O)Nc4ccc(N5CCOCC5)cc4)sc3nc12	none (no result: M1 antagonist, NADH enzymes, M1 ag, Fluor 339 460, A340 absorber)
CC(=O)Nc1ccc(OCC(O)CN2CCN(c3ccc(C)c(Cl)c3)CC2)cc1 (configuration not stated)	M1 ag 1.9 (no result: mHtt clearance) | M1 agonist conf inactive | M4 ag counter inactive
CCn1cc(C(=O)Nc2ccc(C(=O)N3CCCC3)cc2)c(=O)c2ccc(C)nc21	none (no result: mHtt clearance)
COCCn1c(=S)[nH]c2ccc(N(C)C)cc2c1=O	M1 ag 6.3, Fluor 339 460 3.8 | M1 agonist conf inactive | M4 ag counter inactive
Cc1ccc(-c2nnc3c4ccccc4c(C)nn23)cc1S(=O)(=O)N1CCN(CCO)CC1	M1 ag 4.2 (no result: mHtt clearance) | M1 agonist conf inactive | M4 ag counter inactive
C=CCn1c(SCC(=O)c2ccc(OC)cc2)nnc1C(C)NC(=O)c1cccs1 (configuration not stated)	M1 ag -2.8 | M1 agonist conf inconclusive | M4 ag counter inactive
O=C1CC(c2ccccc2)n2nc(N3C(=O)c4ccccc4C3=O)nc2N1 (configuration not stated)	none
COc1cccc(NC(=O)CSc2nncn2N)c1	none
CCc1nc(NC(C)C)c2oc3ccccc3c2n1	none (no result: mHtt clearance)
Clc1c(CSc2nc3ccccc3o2)nc2ccccn12	M1 ag 21 (no result: mHtt clearance) | M1 agonist conf inactive | M4 ag counter inactive
COc1cccc(/C=C2/CN(C)CC3=C2OC(N)=C(C#N)C3c2cccc(OC)c2)c1 (configuration not stated)	none
CCn1c2c(c3cc(Cl)ccc31)CCCC2=O	none (no result: mHtt clearance)
O=C(c1ccco1)N1CCN(c2ncnc3c2oc2ccccc23)CC1	M1 ag 14 (no result: mHtt clearance) | M1 agonist conf inactive | M4 ag counter inactive
Cc1cc(C)c2cc(CN(Cc3ccco3)C(=O)NCc3ccccc3)c(=O)[nH]c2c1	none (no result: mHtt clearance)
CC(=O)Nc1cccc(N(C)C)c1	none (no result: mHtt clearance)
CCc1nc(NCc2ccccn2)c2oc3ccccc3c2n1	M1 ag 4.2 (no result: mHtt clearance) | M1 agonist conf -24 | M4 ag counter inconclusive
CCN(C1CCCCC1)S(=O)(=O)c1ccc(S(=O)(=O)NCc2ccncc2)cc1	M1 antagonist -2.2, M1 ag 3.75 | M1 agonist conf inactive | M4 ag counter inactive
CCOc1cccc(C(=O)Nc2cccc(-c3nnc(-c4ccccc4)o3)c2)c1	none (no result: mHtt clearance)
Nc1c(N2CCCC2)cc(Cl)c2nonc12	M1 ag 4.15 | M1 agonist conf inactive | M4 ag counter inactive
CC1(C)NC(=O)N(CNc2cc(Cl)ccc2Cl)C1=O	none
CCOc1ccc(C2C=C(c3ccc(C)cc3)Nc3ncnn32)cc1 (configuration not stated)	M1 ag 5.48, Fluor 339 460 3.59 (no result: mHtt clearance) | M1 agonist conf 129 | M4 ag counter inconclusive
COc1ccc(C(=O)Nc2nc(-c3cccs3)cs2)cc1	none (no result: mHtt clearance)
Cn1c(SCC(=O)Nc2cc(=O)n(C)c(=O)n2C)nnc1-c1cccs1	none (no result: mHtt clearance)
Cn1c(=O)[nH]c2cc(Cl)cnc21	M1 ag 9.1 | M1 agonist conf inactive | M4 ag counter inactive
O=C1Nc2ccccc2C12Nc1ccccc1-c1nc3ccccc3n12 (configuration not stated)	none
COC(=O)c1ccc2c(=O)n(CCC3=CCCCC3)c(SCC(=O)N3CCCC3)nc2c1	none (no result: mHtt clearance)
O=C(Nc1ccc2nc(-c3ccco3)c(-c3ccco3)nc2c1)N1CCCCCC1	M1 antagonist -4.6, M1 ag 30, Fluor 339 460 2.7 (no result: mHtt clearance) | M1 agonist conf 362 | M4 ag counter inconclusive
COc1ccc(OC)c(-c2cc(C(=O)Nc3c(C)nn(Cc4ccc(Cl)cc4)c3C)no2)c1	none
O=C(O)c1ccccc1-c1ccc(/C=c2\sc3nc4cc(Br)cnc4n3c2=O)o1	M1 ag 53 (no result: mHtt clearance) | M1 agonist conf 136 | M4 ag counter inconclusive
O=C(C1CCN(S(=O)(=O)c2cccc3cccnc23)CC1)N1CCn2c1nc1ccccc12	M1 antagonist 6.6, M1 ag 22 | M1 agonist conf inactive | M4 ag counter inactive
CCC(C)(C)n1nnnc1C(C(C)C)N1CCSCC1 (configuration not stated)	none (no result: mHtt clearance)
c1ccc(Nc2nc(N3CCCCC3)nc(N3CCNCC3)n2)cc1	M1 ag 11 | M1 agonist conf inactive | M4 ag counter inactive
O=C(CSc1nc2[nH]ncc2c(=O)n1-c1ccccc1)c1ccc2c(c1)OCCO2	M1 ag 7.22 | M1 agonist conf inconclusive | M4 ag counter inactive
COc1ccc(C2C3=C(CC(C)(C)CC3=O)Nc3c2c(=O)[nH]c(=O)n3Cc2ccccc2)cc1 (configuration not stated)	M1 ag 2.72 (no result: mHtt clearance) | M1 agonist conf inactive | M4 ag counter inactive
Cc1cc2cc(CN(C(=O)C3CC3)C3CCCC3)c3nnnn3c2cc1C	none (no result: mHtt clearance)
O=C(c1ccc(S(=O)(=O)N2CCOCC2)cc1)N1CCc2ccccc2C1	none (no result: mHtt clearance)
Cn1ccnc1Sc1nc2ccccc2nc1NS(=O)(=O)c1ccccc1	none (no result: mHtt clearance)
COc1cc2cc(C(c3nnnn3C(C)(C)C)N3CCC(C)CC3)c(=O)[nH]c2cc1OC (configuration not stated)	none (no result: M1 antagonist, NADH enzymes, M1 ag, Fluor 339 460, A340 absorber)
CCOC(=O)N1CCC2(CC1)C(C#N)=C(N)OC1=C2C(=O)CC(C)(C)C1	none (no result: M1 antagonist, NADH enzymes, M1 ag, Fluor 339 460, A340 absorber)
O=C(CN(Cc1ccco1)C(=O)CNS(=O)(=O)c1ccc(F)cc1)NCCc1ccccc1	M1 ag 2.5 (no result: mHtt clearance) | M1 agonist conf inconclusive | M4 ag counter inconclusive
CCOC(=O)c1ccccc1NC(=O)C1COc2ccccc2O1 (configuration not stated)	none
CC(=Nc1ccc(O)cc1)c1sc2ccccc2c1O	M1 ag 36 (no result: mHtt clearance) | M1 agonist conf inactive | M4 ag counter inactive
CCCCCCc1c(O)c2ccccc2[nH]c1=O	M1 ag 13 (no result: mHtt clearance) | M1 agonist conf inactive | M4 ag counter inactive
O=C(NCCC1=CCCCC1)C1CCCN(c2nc3ccccc3o2)C1 (configuration not stated)	M1 ag 6.79 (no result: mHtt clearance) | M1 agonist conf inconclusive | M4 ag counter inconclusive
CC1CCCCN1S(=O)(=O)c1ccc(C(=O)Nc2sccc2C(N)=O)cc1 (configuration not stated)	none (no result: M1 antagonist, NADH enzymes, M1 ag, Fluor 339 460, A340 absorber)
Cc1cc(N2CCC(C(=O)NC3CCCCC3)CC2)nc(-c2ccccc2)n1	none (no result: M1 antagonist, M1 ag, mHtt clearance)

Screening results (PubChem BioAssay)
